Results reported in PubChem BioAssay.
Calls of active or inactive are those of the source.

Columns and labels:
[1] = test system: Plasmodium falciparum Sir2 (PF13_0152, Sir2A); experiment: Plasmodium falciparum Sir2A binding compounds – biochemical, small-molecule microarray, 635 nm fluorescence, primary screen (AID 1098); conditions: fluorescence 635 nm, higher = more signal;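 note: score merges spot fluorescence intensity with its signal-to-noise ratio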
[2] = probe aDKK1 binding to arrayed compounds – biochemical, biotinylated probe, 635/667 nm fluorescence, primary screen (AID 1099); conditions: small-molecule microarray, higher = more signal;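 note: score merges 667nm spot fluorescence with signal to noise across triplicate slides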
[3] = probe aCHRDL2 binding to arrayed compounds – biochemical, biotinylated probe, 635/667 nm fluorescence, primary screen (AID 1100); conditions: small-molecule microarray, higher = more signal
[4] = change in splice reporter luminescence, either direction, cell-based, HEK293, spliceosome inhibition project, primary screen (AID 1101); conditions: HEK293 splicing luciferase reporter, 24 h, higher = more signal, called active from +8 up or from −8 down;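 note: HEK293 cells carrying a splicing-competent luciferase reporter gene; test concentration not given here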
[5] = target: Fibroblast growth factor 10 (Homo sapiens) (UniProt O15520); experiment: compounds binding fibroblast growth factor 10 – biochemical, small-molecule microarray, 635 nm fluorescence, primary screen (AID 1102); conditions: FGF10 binding, fluorescence 635 nm, higher = more signal
[6] = test system: glycogen synthase kinase-3 (GSK3A per assay name; protocol says GSK3B); experiment: compounds binding glycogen synthase kinase-3 – biochemical, small-molecule microarray, 635 nm fluorescence, GSK3A, primary screen (AID 1103); conditions: fluorescence 635 nm, higher = more signal; note: the record names both GSK3A and GSK3B
[7] = target: Epidermal growth factor receptor (Homo sapiens) (UniProt P00533); experiment: compounds binding epidermal growth factor receptor – biochemical, small-molecule microarray, 635 nm fluorescence, primary screen (AID 1104); conditions: EGFR binding, higher = more signal;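 note: score merges 667 nm emission intensity with spot signal to noise over triplicate slides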
[8] = target: Follistatin-related protein 3 (Homo sapiens) (UniProt O95633); experiment: compounds binding follistatin-related protein 3 – biochemical, small-molecule microarray, 635 nm fluorescence, primary screen (AID 1105); conditions: FSTL3 binding, higher = more signal;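 note: score merges emission near 667 nm and signal to noise per printed spot across three slides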
[9] = target: Dickkopf-related protein 1 (Homo sapiens) (UniProt O94907); experiment: small molecules binding DKK1 protein – biochemical, small-molecule microarray, 635 nm fluorescence scan, primary screen (AID 1106); conditions: higher = more signal;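 note: score merges emission near 667 nm with signal to noise over three replicate slides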
[10] = test system: Inhibin beta A chain (activin A); experiment: small molecules binding activin A – biochemical, small-molecule microarray, 635 nm fluorescence scan, primary screen (AID 1107); conditions: INHBA, higher = more signal;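 note: mouse activin A protein probed at 4.33 µg/mL on printed slides; score merges bound-protein fluorescence near 667 nm with spot signal-to-noise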
[11] = test system: Human papillomavirus type 1a protein E7 (residues 44-93); experiment: small molecules binding HPV E7 44-93 – biochemical, small-molecule microarray, residues 44-93, 635 nm fluorescence, primary screen (AID 1108); conditions: fluorescence 635 nm, higher = more signal;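 note: E7 fragment applied at 1 µg/mL in TBST for 1 h at 4 C; score combines spot fluorescence with its signal to noise ratio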
[12] = hepatitis C replication reporter changes, two-sided – Huh7 cells, luciferase reporter, HCV replication inhibitor project, primary screen (AID 1109); conditions: Huh7 HCV replicon luciferase reporter, 48 h; higher = more signal;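 note: huh7 hepatoma cells harbouring a luciferase neomycin HCV replicon reporter; luciferase luminescence as measure of HCV replicon replication; test concentration not given here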
[13] = target: Left-right determination factor 2 (Homo sapiens) (UniProt O00292); experiment: small molecules binding LEFTY2 protein – biochemical, small-molecule microarray, 635 nm fluorescence scan, primary screen (AID 1110); conditions: higher = more signal
[14] = target: Calmodulin-1 (Homo sapiens) (UniProt P0DP23); experiment: small molecules binding calmodulin-1 with EGTA – biochemical, small-molecule microarray, Cy5-labelled CALM1, profiling panel (AID 1111); conditions: Cy5-CALM1 binding fluorescence, higher = more signal;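 note: labelled calmodulin applied in Tris saline Tween buffer holding calcium plus EGTA and DTT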
[15] = target: Calmodulin-1 (Homo sapiens) (UniProt P0DP23); experiment: small molecules binding Ca-loaded calmodulin-1 – biochemical, small-molecule microarray, Cy5-labelled CALM1, plus calcium, artefact control for SMM control-protein annotation, profiling panel (AID 1112); conditions: Cy5-CALM1 binding fluorescence, higher = more signal;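 note: score merges spot fluorescence with signal to noise from triplicate slides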
[16] = probe aWnt5a binding to arrayed compounds – biochemical, biotinylated probe, 635/667 nm fluorescence, primary screen (AID 1113); conditions: small-molecule microarray, higher = more signal;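 note: score merges 667 nm fluorescence intensity with signal-to-noise per printed feature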
[17] = probe aShh binding to arrayed compounds – biochemical, biotinylated probe, 635/667 nm fluorescence, primary screen (AID 1114); conditions: small-molecule microarray, higher = more signal;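 note: probe is biotin-labelled aShh protein from a stem cell growth factor screen; measures binding of labelled protein to compounds printed on the slide; score merges feature fluorescence at 667 nm with signal-to-noise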
[18] = probe aNog binding to arrayed compounds – biochemical, biotinylated probe, 635/667 nm fluorescence, primary screen (AID 1115); conditions: small-molecule microarray, higher = more signal;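 note: probe is biotinylated aNog protein used at 0.15 µg/mL for 1 h at 4 C; z-score combines 667 nm fluorescence of each spot with its signal to noise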
[19] = target: Torsin-1A-interacting protein 1 (Homo sapiens) (UniProt Q5JTV8); experiment: compound microarray binding of lysate hLAP1 – cell lysate, small-molecule microarray, COS7 lysate, 635/667 nm fluorescence, primary screen (AID 1116); conditions: 635 nm fluorescence, higher = more signal
[20] = target: Alpha-bungarotoxin (Bungarus multicinctus) (UniProt P60615); experiment: compounds binding labelled alpha-BTX control protein – biochemical, small-molecule microarray, Alexa647 label, 635/667 nm fluorescence, artefact control for SMM control protein annotation, profiling panel (AID 1117); conditions: alpha-BTX-A647 binding fluorescence, higher = more signal
Alpha-bungarotoxin (Bungarus multicinctus), sequence (P60615 whole entry, looked up): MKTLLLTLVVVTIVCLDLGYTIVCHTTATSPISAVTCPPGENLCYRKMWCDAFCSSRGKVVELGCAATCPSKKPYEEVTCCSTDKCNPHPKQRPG

Dickkopf-related protein 1 (Homo sapiens), sequence (O94907 whole entry, looked up): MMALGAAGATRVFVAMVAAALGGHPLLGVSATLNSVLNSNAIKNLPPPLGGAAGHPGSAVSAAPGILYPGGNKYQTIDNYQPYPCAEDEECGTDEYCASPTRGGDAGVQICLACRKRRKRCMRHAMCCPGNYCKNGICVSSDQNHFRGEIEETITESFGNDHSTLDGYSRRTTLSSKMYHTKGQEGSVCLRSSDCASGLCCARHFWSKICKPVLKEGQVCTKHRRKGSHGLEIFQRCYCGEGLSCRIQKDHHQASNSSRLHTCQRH
Epidermal growth factor receptor (Homo sapiens), sequence (P00533 whole entry, looked up): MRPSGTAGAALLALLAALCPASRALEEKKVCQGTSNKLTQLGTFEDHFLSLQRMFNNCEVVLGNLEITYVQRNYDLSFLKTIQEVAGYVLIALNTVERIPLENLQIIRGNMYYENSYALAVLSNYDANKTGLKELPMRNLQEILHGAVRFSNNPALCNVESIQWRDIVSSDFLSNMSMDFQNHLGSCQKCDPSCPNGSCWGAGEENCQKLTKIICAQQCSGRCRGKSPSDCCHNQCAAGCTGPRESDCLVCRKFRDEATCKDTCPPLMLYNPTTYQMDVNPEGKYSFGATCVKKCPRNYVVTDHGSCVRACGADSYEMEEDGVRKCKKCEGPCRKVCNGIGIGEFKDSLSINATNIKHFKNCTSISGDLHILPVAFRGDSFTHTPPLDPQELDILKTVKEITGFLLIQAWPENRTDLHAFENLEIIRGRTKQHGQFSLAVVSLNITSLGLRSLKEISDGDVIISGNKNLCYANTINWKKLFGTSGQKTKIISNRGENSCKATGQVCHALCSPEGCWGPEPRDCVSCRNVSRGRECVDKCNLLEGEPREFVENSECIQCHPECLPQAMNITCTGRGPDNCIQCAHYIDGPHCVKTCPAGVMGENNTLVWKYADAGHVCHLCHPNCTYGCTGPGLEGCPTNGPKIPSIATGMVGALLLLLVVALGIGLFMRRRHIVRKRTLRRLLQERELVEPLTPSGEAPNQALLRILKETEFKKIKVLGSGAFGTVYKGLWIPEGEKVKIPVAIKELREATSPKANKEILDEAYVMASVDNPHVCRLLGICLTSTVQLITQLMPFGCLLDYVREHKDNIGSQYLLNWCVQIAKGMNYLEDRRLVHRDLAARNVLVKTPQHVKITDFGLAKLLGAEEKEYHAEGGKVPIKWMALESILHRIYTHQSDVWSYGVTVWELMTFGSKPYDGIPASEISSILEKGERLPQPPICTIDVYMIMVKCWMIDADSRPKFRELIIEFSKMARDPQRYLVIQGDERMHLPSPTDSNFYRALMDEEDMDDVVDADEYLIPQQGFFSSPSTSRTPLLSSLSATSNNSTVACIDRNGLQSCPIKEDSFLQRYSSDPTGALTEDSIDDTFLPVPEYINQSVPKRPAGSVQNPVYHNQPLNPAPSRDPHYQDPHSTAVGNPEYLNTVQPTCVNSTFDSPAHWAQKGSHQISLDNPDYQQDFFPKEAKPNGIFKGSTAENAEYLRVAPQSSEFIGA
Torsin-1A-interacting protein 1 (Homo sapiens), sequence (Q5JTV8 whole entry, looked up): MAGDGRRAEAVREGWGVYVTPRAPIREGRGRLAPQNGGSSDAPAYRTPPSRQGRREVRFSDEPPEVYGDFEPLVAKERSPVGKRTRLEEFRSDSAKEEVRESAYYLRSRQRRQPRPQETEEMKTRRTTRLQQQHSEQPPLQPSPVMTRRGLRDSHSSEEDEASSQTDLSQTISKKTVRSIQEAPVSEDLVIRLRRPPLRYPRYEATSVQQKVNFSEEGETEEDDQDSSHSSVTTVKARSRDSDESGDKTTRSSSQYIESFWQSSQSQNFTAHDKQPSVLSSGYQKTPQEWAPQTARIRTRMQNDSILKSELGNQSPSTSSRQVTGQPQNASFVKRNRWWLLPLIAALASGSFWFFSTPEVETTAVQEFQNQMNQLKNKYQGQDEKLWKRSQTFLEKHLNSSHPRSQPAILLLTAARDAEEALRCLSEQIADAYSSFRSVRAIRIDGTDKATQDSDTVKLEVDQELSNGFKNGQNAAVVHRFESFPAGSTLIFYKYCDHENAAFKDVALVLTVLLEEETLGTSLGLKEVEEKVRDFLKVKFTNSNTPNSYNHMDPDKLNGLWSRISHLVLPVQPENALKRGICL
Fibroblast growth factor 10 (Homo sapiens), sequence (O15520 whole entry, looked up): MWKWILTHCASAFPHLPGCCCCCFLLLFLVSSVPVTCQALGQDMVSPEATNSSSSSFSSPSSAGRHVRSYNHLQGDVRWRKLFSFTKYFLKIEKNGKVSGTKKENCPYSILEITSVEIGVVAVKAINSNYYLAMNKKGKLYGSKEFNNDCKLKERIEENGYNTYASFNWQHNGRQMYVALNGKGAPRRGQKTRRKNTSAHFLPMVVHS
Left-right determination factor 2 (Homo sapiens), sequence (O00292 whole entry, looked up): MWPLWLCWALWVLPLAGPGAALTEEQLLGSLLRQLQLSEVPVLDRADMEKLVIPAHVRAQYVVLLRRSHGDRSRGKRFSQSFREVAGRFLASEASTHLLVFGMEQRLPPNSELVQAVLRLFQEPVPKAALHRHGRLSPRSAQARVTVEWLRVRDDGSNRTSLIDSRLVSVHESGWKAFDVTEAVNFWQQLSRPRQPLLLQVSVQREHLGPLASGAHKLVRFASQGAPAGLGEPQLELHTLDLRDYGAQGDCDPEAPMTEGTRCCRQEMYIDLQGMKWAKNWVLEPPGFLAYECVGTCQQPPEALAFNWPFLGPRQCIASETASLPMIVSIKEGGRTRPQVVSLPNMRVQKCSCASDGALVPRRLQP
Follistatin-related protein 3 (Homo sapiens), sequence (O95633 whole entry, looked up): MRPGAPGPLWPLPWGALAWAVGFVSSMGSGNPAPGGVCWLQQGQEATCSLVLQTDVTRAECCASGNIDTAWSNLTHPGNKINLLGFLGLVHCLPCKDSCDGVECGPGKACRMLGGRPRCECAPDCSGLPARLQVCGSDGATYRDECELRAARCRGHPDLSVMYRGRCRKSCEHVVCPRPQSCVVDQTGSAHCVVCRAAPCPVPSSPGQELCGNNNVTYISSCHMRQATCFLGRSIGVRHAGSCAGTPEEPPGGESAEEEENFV

SMILES | composite z-score [1] | composite z-score [2] | composite z-score [3] | z-score [4] | composite z-score [5] | composite z-score [6] | composite z-score [7] | composite z-score [8] | composite z-score [9] | composite z-score [10] | composite z-score [11] | z-score [12] | composite z-score [13] | composite z-score [14] | composite z-score [15] | composite z-score [16] | composite z-score [17] | composite z-score [18] | composite z-score [19] | composite z-score [20]
CCCC[C@@H](O)C1=C(COc2ccccc2)Cn2c(=O)n(-c3ccccc3)c(=O)n2[C@H]1CO | -0.229 | -0.396 | -0.444 | -2.11 (inactive) | 0.217 | 0.106 | 0.111 | -0.423 | -0.0681 | 0.606 | -0.616 | -1.52 | 0.0253 | -0.634 | -0.116 | -0.124 | -0.248 | -0.182 | -0.222 | -1.62
O=C1O[C@H](c2ccccc2)[C@H](c2ccccc2)N2[C@H]1[C@@H](C(=O)N1CCN(c3ncccn3)CC1)[C@]1(C(=O)Nc3ccc(C#CCCO)cc31)[C@H]2c1ccccc1OCCO | 1.24 | 0.0649 | 0.447 | 0.105 (inactive) | 1.15 | 1.11 | 0.282 | 0.501 | 0.525 | -0.14 | 1.02 | -1.49 | 0.708 | 1.46 | 0.12 | -0.091 | 0.126 | 0.576 | 0.453 | 1.77
C=CC[C@@]1(C(=O)NCCN2CCOCC2)N=C(c2ccc(OCCCO)cc2)O[C@@H]1c1ccccc1 | 1.28 | 0.449 | 0.853 | -0.161 (inactive) | 1.5 | 1.29 | 0.802 | 1.22 | 0.785 | 0.726 | 1.46 | -1.34 | 0.902 | -0.0984 | -0.0501 | 0.0873 | -0.0093 | 1 | 1.06 | 0.991
COCCCNC(=O)[C@@]1(Cc2ccccc2N=[N+]=[N-])N=C(c2ccc(OCCCO)cc2)O[C@H]1c1ccccc1CN=[N+]=[N-] | 0.953 | 1.19 | 1.18 | -0.456 (inactive) | 1.43 | 1.21 | 0.0402 | 0.511 | -0.338 | 1.21 | 1.44 | -2.86 | 0.0627 | 0.941 | 0.0507 | 0.0676 | 0.551 | 1.47 | 1.54 | 1.71
COC(=O)[C@@]1(Cc2ccccc2)[C@H]2c3cc(C(=O)N4CCCC4)n(Cc4ccccc4)c3C[C@H]2CN1C(=O)c1ccccc1 | 1.1 | 0.854 | 0.94 | -2.8 (inactive) | 1.12 | 0.882 | 0.0075 | 0.96 | -0.197 | 0.675 | 1.45 | -2.45 | -0.347 | 1.42 | 0.168 | 0.0362 | 0.356 | 1.48 | 0.55 | 0.401
COC(=O)C(CC#Cc1ccc2c(c1)[C@]1(C(=O)N2)[C@H](C(=O)N2CCc3cc(OC)c(OC)cc3C2)[C@H]2C(=O)O[C@H](c3ccccc3)[C@H](c3ccccc3)N2[C@@H]1c1ccc(O)cc1)C(=O)OC | 1.06 | 0.432 | 0.417 | 0.362 (inactive) | 1.4 | 1.35 | 0.919 | 1.43 | 1.71 | -0.227 | 1.27 | -1.06 | 1.35 | 1.35 | 0.537 | -0.0303 | 0.529 | -0.491 | 0.908 | 1.12
C=CCC(OC(C)=O)[C@@H]1[C@@H](N(Cc2cc3ccccc3o2)C(=O)Cc2ccc(OC)cc2)c2cc(OCCCO)ccc2N1C(=O)c1ccc(-c2ccccc2)cc1 (stereo not given in full) | -0.297 | 0.068 | 0.63 | -0.354 (inactive) | -0.185 | -0.158 | -0.426 | -0.272 | -0.45 | 1.34 | 0.0962 | -0.71 | -0.214 | -0.365 | 0.468 | -0.0767 | -0.147 | -0.23 | -0.113 | 0.0856
COc1cc(C(O)C2C=CC3C(=O)NC(=O)C3N2Nc2ccc(Cl)cc2Cl)cc(OC)c1OC (stereo not given) | 1.18 | 0.88 | 1.12 | 0.734 (inactive) | 0.746 | 0.189 | -0.0874 | 1.28 | -0.675 | 1.11 | 1.44 | 0.221 | -0.118 | 2.03 | 0.866 | 0.0809 | -0.0243 | 1.22 | 1.22 | 0.877
Cc1ccccc1C(O)C1C=CC2C(=O)N(C)C(=O)C2N1Nc1ccc([N+](=O)[O-])cc1[N+](=O)[O-] (stereo not given) | 0.878 | 0.647 | 0.831 | -0.311 (inactive) | 1.11 | 1.28 | 0.226 | 1.17 | -0.53 | 0.648 | 1.45 | 0.265 | 0.0979 | 1.43 | 1.08 | 0.14 | 0.254 | -0.235 | 1.24 | 1.36
O=C1N(CCS(=O)(=O)c2ccccc2)c2ccccc2[C@H]2OC(c3ccc(OCCCO)cc3)=N[C@@]12CCS(=O)(=O)c1ccccc1 | 1.31 | 1.59 | 1.16 | -0.0214 (inactive) | 1.35 | 1.31 | 0.736 | 1.31 | 0.9 | 1.29 | 1.13 | 0.208 | 0.98 | 0.589 | 0.362 | 0.385 | 0.359 | 1.29 | 0.475 | 0.96
COc1ccccc1CN1C(=O)c2ccccc2[C@](Cc2ccccc2I)(C(=O)NCCN2CCOCC2)[C@@H]1c1ccc(CO)cc1 | 1.62 | -0.0631 | 0.227 | 0.233 (inactive) | 1.02 | 1.31 | 1.05 | 1.46 | 0.635 | 0.437 | 1.36 | -2.96 | 1.01 | 0.688 | -0.768 | -0.0118 | -0.144 | -0.0746 | 0.488 | 1.19
